Experimental data as given in PubChem BioAssay (NCI).
This is part of a sample that, as a whole, favours compounds with a hit. Of some 83,000 tested, about 20% had one in any assay.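 Values shown are percent growth following 48 h exposure of cells in 96-well plates to a single concentration of compound; below 10 was considered active.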 The source made the active and inactive calls.

Tests used:
Assay in all cases: NCI-60 one-dose screen, 48 h (100 = growth as untreated, 0 = no growth, -100 = all killed)
Conditions in all cases: 10 µM unless noted
[1] = tested on: NCI-H23 lung
[2] = tested on: NCI-H226 lung
[3] = tested on: NCI-H322M lung
[4] = tested on: HOP-62 NSCLC
[5] = tested on: NCI-H460 lung
[6] = tested on: HOP-92 NSCLC
[7] = tested on: NCI-H522 lung
[8] = tested on: A549/ATCC NSCLC
[9] = tested on: 786-0 renal
[10] = tested on: COLO 205 colon

Measured: growth

O=c1c2c3c(sc2n2c(CCl)nnc2n1Cc1ccccc1)CCCC3
active: [1] -42.1% | [2] -60.9% | [3] -97% | [5] -11.5% | [6] -81.7% | [7] -57.1% | [9] -18% | [10] -39.1%
inactive: [4] 54.7% | [8] 28.5%

O=C(CN1CCN(c2cc3c(cc2F)c(=O)c(C(=O)O)cn3C2CC2)CC1)Nc1nc(-c2ccccc2)cs1
inactive: [1] 86.4% | [2] 77.3% | [3] 102% | [4] 81.1% | [5] 73.3% | [6] 70.8% | [7] 75.5% | [8] 65.2% | [9] 75.5% | [10] 93.3%

O=C(Nc1ccc(Nc2cc(Nc3ccccc3)ncn2)cc1)Nc1cc(C(F)(F)F)ccc1F
inactive: [1] 77.5% | [2] 94.7% | [3] 61.9% | [4] 68.6% | [5] 69.8% | [6] 49.3% | [7] 24.5% | [8] 48.1% | [9] 84.4% | [10] 64.4%

COc1ccc(-c2cc(C(=O)N=Nc3c(O)[nH]c4ccccc34)no2)cc1
inactive: [1] 101% | [2] 94% | [3] 103% | [4] 91.6% | [5] 102% | [6] 100% | [7] 82.4% | [8] 107% | [9] 104% | [10] 111%

COc1cc(/C=N\NC(=O)CN2CCN(c3cc4c(cc3F)c(=O)c(C(=O)N/N=C/c3ccc(O)c(OC)c3)cn4C3CC3)CC2)ccc1O
active: [10] -9.77%
inactive: [1] 53.7% | [2] 70.5% | [3] 31.7% | [4] 73.1% | [5] 67% | [6] 70.9% | [7] 18.9% | [8] 66.9% | [9] 92.4%

COc1ccccc1-c1ccc2c(N)c(C(=O)c3ccc4c(c3)OCO4)sc2n1
inactive: [1] 82.1% | [2] 96.7% | [3] 94.7% | [4] 73.3% | [5] 60.2% | [6] 67.8% | [7] 18.6% | [8] 46.1% | [9] 86% | [10] 89.1%

O=C(O)c1c([N+](=O)[O-])cnc2ccccc12
inactive: [1] 91.5% | [2] 91.8% | [3] 96.6% | [4] 90.6% | [5] 106% | [6] 131% | [7] 100% | [8] 102% | [9] 105% | [10] 121%

CCNS(=O)(=O)c1ncnc2nc[nH]c12
inactive: [1] 97.1% | [2] 120% | [3] 111% | [4] 105% | [5] 104% | [6] 98.6% | [7] 88.5% | [8] 119% | [9] 104% | [10] 112%

N#Cc1c(N)nc(N)nc1Nc1ccc(Br)cc1
inactive: [1] 102% | [2] 83.9% | [3] 89.9% | [4] 119% | [5] 96.7% | [6] 92.3% | [7] 70.9% | [8] 78.2% | [9] 123% | [10] 135%

Nc1cccc(-c2nc3sccn3c2-c2ccnc(NCCCNS(=O)(=O)c3ccc(C(F)(F)F)cc3)n2)c1
active: [1] 4.88% | [2] 2.96% | [5] 2.98% | [7] 8.73% | [10] 6.24%
inactive: [3] 19.4% | [4] 19.5% | [6] 71.4% | [8] 12.8% | [9] 23.6%

CCCCCCCCCC(=O)Oc1ccc(/C(=C(/C)Cc2cccc(OC)c2)c2ccc(OCCN(C)C)cc2)cc1
inactive: [1] 99.3% | [2] 114% | [3] 107% | [4] 111% | [5] 112% | [6] 113% | [7] 97% | [8] 108% | [9] 103% | [10] 118%

CCOC(=O)Cc1cnn(C)c1NC(=O)c1ccc(Cl)cc1NC(C)=O
inactive: [1] 104% | [2] 98.6% | [3] 79.1% | [4] 96.4% | [5] 119% | [6] 91.4% | [7] 95.4% | [8] 103% | [9] 98.4% | [10] 110%

CC(C)[C@@H]1CC[C@]2(C(=O)NCCCCN=C(N)N)CC[C@]3(C)[C@H](CC[C@@H]4[C@@]5(C)CCC(=O)C(C)(C)[C@@H]5CC[C@]43C)[C@@H]12
active: [10] 2.37%
inactive: [1] 69.3% | [2] 84.1% | [3] 73.8% | [4] 72.6% | [5] 58.9% | [6] 57.6% | [7] 19.5% | [8] 80.9% | [9] 70.7%

CSc1ccc(N=C=C(c2ccccc2)c2ccccc2)cc1
inactive: [1] 99% | [2] 95.7% | [3] 107% | [4] 96.1% | [5] 102% | [6] 85.4% | [7] 71.8% | [8] 78.4% | [9] 95.6% | [10] 107%

c1ccc(-c2nc(N3CCOCC3)c3c4c(sc3n2)CCCCC4)nc1
active: [6] -2.36%
inactive: [1] 66.9% | [2] 50.4% | [3] 67.3% | [4] 61% | [5] 33.4% | [7] 29.5% | [8] 51% | [9] 75.9% | [10] 52.4%

Cc1ccc2c(c1)C(=O)/C(=C/c1ccc(OCC(=O)c3ccccc3)cc1)O2
inactive: [1] 84.7% | [2] 69.4% | [3] 108% | [4] 87.5% | [5] 108% | [6] 66.8% | [7] 89.2% | [8] 81.6% | [9] 86.8% | [10] 107%

CC(C)c1c(C(=O)Nc2ccccc2)c(-c2ccccc2)c(-c2ccc(F)cc2)n1CC[C@@H]1CC=CC(=O)O1
active: [1] 1.14% | [5] 5.24% | [6] -24.5% | [7] -33.4% | [8] -9.24% | [9] -26.2% | [10] -49.9%
inactive: [2] 39.7% | [3] 58.6% | [4] 12.4%

NC(N)=Nc1ccc(S(=O)(=O)O)cc1
inactive: [1] 102% | [2] 105% | [3] 114% | [4] 106% | [5] 109% | [6] 84.3% | [7] 79.3% | [8] 106% | [9] 98.3% | [10] 109%

COc1ccc(C(=O)c2sc3nc4c(c(C(F)(F)F)c3c2N)CN(C(C)=O)CC4)cc1OC
inactive: [1] 90.5% | [2] 78.2% | [3] 93.1% | [4] 87% | [5] 95.8% | [7] 78.5% | [8] 91% | [9] 91.9% | [10] 92.4%
active: [6] -0.986%

O=S(=O)(NCCCNc1cc(-c2cn(-c3ccccc3)nc2-c2cccc(O)c2)ccn1)c1ccccc1
active: [10] -12.1%
inactive: [1] 65.9% | [2] 41.9% | [3] 60.4% | [4] 77.3% | [5] 39% | [6] 45.2% | [7] 52.5% | [8] 35.8% | [9] 13.1%

C=C1CCC2C3(C)COC(c4ccc(OC)cc4Br)OC3CCC2(C)C1/C=C/C1=CCOC1=O (stereo not given)
inactive: [1] 52.7% | [2] 63.1% | [3] 97.6% | [4] 97.3% | [5] 65% | [6] 84.8% | [7] 63.8% | [8] 58.2% | [9] 77.6% | [10] 118%

O=C(/C=C\c1ccc2ccccc2n1)c1cc(Cl)ccc1O
inactive: [1] 63.2% | [2] 58.7% | [3] 86.1% | [4] 97.8% | [5] 78.9% | [6] 52.3% | [7] 94.8% | [8] 104% | [9] 75.4% | [10] 115%

CNCc1cccc2c1OCCOCCOCCN(C)S(=O)(=O)c1ccc(cc1)-c1cnc(N)c(n1)C(=O)N2
active: [7] 9.56% | [9] 9.16%
inactive: [1] 52.6% | [2] 45.6% | [3] 25.5% | [4] 79.8% | [5] 10.5% | [6] 127% | [8] 60.5% | [10] 29.8%

COc1cc(OC)c(/C=C/c2cc[n+](C)c3ccccc23)c(OC)c1
active: [3] 6.52% | [5] 4.59% | [6] -10.8% | [7] -35.3% | [8] 8.24% | [10] -83.9%
inactive: [1] 17.3% | [2] 23.1% | [4] 17.1% | [9] 26.1%

O=C(N/N=C/c1ccc(O)cc1O)c1cccnc1
active: [7] -6.04%
inactive: [1] 45.3% | [2] 70.5% | [3] 29.9% | [4] 43.2% | [5] 10.9% | [6] 56.4% | [8] 46.4% | [9] 37.9% | [10] 23.4%

c1ccc2sc(SCCCn3ccnc3)nc2c1
inactive: [1] 81.4% | [2] 74.8% | [3] 98.7% | [4] 99.7% | [5] 97.8% | [6] 78.9% | [7] 50.4% | [8] 74.9% | [9] 104% | [10] 98.2%

C/C(Cc1ccc(Cl)cc1)=C(\c1ccc(OCCN2CCCCCC2)cc1)c1ccc(OC(=O)Cc2ccccc2)cc1
active: [10] -45.1%
inactive: [1] 71.3% | [2] 84.1% | [3] 67.3% | [4] 85.7% | [5] 18.2% | [6] 48.4% | [7] 62.9% | [8] 61.3% | [9] 65%
